Source: PubChem BioAssay (several laboratories)
Hits are enriched below; roughly 1.4% of the tested compounds scored in any of these assays.
PrPC TRFRET: cell surface PrPC inhibition, primary TR-FRET screen. TR-FRET read-out. P04156. inhibition, % at 13.8 µM. 370,000 tested, 0.43% active; in the data active = inhibition above about 24%; note: 0% = median of the test wells and 100% = reference compound wells
Mtb hypoxia rep: inhibitors of hypoxia-regulated fluorescent reporter in Mycobacterium tuberculosis | M. tuberculosis hypoxia-regulated fluorescent reporter, fluorescence | 300,000 tested, 0.1% active | AID 1159583 | fluorescence inhibition, % (concentration not given with the values); in the data active = fluorescence inhibition mostly above about 23%, no sharp cut-off; inactive = mostly below about 17%
PrP 5UTR inh: suppresses PrP 5' UTR mRNA reporter expression. 340,000 tested, 0.35% active. cell-based PrP 5' UTR mRNA reporter, plate reader. inhibition, % (concentration not given with the values); in the data active = inhibition above about 52%; note: 0 = median of the neutral control wells
SARS 3CLpro inh: SARS-CoV 3CLpro protease inhibition. recombinant SARS-CoV 3CLpro, quenched FRET peptide cleavage. 290,000 tested, 0.14% active. inhibition, % at 6 µM. P0C6X7; in the data active = inhibition above about 12%
BJeLR viability: kills HRASV12-expressing BJeLR cells; BJeLR (HRASV12) viability, CellTiter-Glo ATP luminescence, 48 h; inhibition, % (no concentration beside the values); 300,000 tested, 0.17% active; in the data active = inhibition above about 50%
RecA splice inh: blocks M. tuberculosis RecA intein splicing; P9WHJ3; cell-free RecA intein splicing, fluorescence; inhibition, % (test concentration not listed); 290,000 tested, 0.75% active; AID 2221; in the data active = inhibition above about 30%;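 note: 0% = vehicle wells and 100% = reference inhibitor control wells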
PrPC TRFRET cf: cell surface PrPC inhibition, TR-FRET confirmation | 1,500 tested, 65% active | cell surface PrPC level | shares compounds with PrPC TRFRET | inhibition, % at 13.8 µM; in the data active = inhibition above about 25%
LD9 tox: counter-screen for PrPc inhibitors: cytotoxicity in LD9 cells; shares compounds with PrPC TRFRET; luminescence viability; inhibition, % at 13.8 µM; 1,500 tested, 29% active; AID 743201; in the data active = inhibition above about 9.5%
* hit, by the source's call.

C/C(N)=C(/C#N)C(=O)CSc1nc2ccccc2c(=O)n1Cc1ccc(C)cc1 was read as PrPC TRFRET 27*, Mtb hypoxia rep 1, PrP 5UTR inh -6, SARS 3CLpro inh -1, BJeLR viability 1, PrPC TRFRET cf 7 and LD9 tox -2.
`CN(C(=O)CSc1nc2sc3c(c2c(=O)n1C)CCC3)C1CCS(=O)(=O)C1` (stereo not given) gave PrPC TRFRET -5, Mtb hypoxia rep 0 and PrP 5UTR inh -11.
`N#Cc1c(Cl)cccc1N1CCSCC1` gave PrPC TRFRET -5.
For Cn1c(=O)cc(OCCCC(=O)Nc2cc(C(F)(F)F)ccn2)c2ccccc21 the results were PrPC TRFRET 29*, PrPC TRFRET cf 42* and LD9 tox 11*.
CCC(=O)N1CCc2cc(Br)cc(S(=O)(=O)N(C)c3ccc(OC)cc3OC)c21 was read as PrPC TRFRET 30*, Mtb hypoxia rep 12, PrP 5UTR inh -1, SARS 3CLpro inh 2, BJeLR viability 2, RecA splice inh -4, PrPC TRFRET cf 6 and LD9 tox -5.
For CC1CN(C(C)CO)C(=O)c2cccc(NC(=O)c3ccncc3)c2OC1CN(C)C(=O)Nc1ccccc1 (stereo not given) the results were Mtb hypoxia rep 4.
CCc1ccc(NC(=O)C2CCCN(S(=O)(=O)c3ccc4c(c3)CCCN4C(C)=O)C2)cc1 (stereo not given) was read as PrPC TRFRET 25*, Mtb hypoxia rep -1, PrP 5UTR inh -13, SARS 3CLpro inh 0, BJeLR viability 10, RecA splice inh -3, PrPC TRFRET cf 37* and LD9 tox 9.
Screening CCCc1nc(SCC(=O)NNC(=O)c2ccc(OC)cc2)c2ccccc2n1 returned PrPC TRFRET 93*, Mtb hypoxia rep 16, PrP 5UTR inh -23, SARS 3CLpro inh -1, RecA splice inh 0, PrPC TRFRET cf 115* and LD9 tox -13.
`Clc1cccc(Cc2c(-c3ccco3)nc3ccc(Br)cn23)c1` gave PrPC TRFRET 42*, PrPC TRFRET cf 51* and LD9 tox -4.
For CC(C)(C)OC(=O)CC1CC=CCC(CC(=O)N(CCO)Cc2ccccc2)C(=O)NC(Cc2ccccc2)COC1=O (stereo not given) the results were Mtb hypoxia rep 15.
For CC(=O)/C(=N\Nc1ccccc1)Sc1cccc2cccnc12 the results were PrPC TRFRET -5, PrP 5UTR inh -42, SARS 3CLpro inh 4, BJeLR viability 4 and RecA splice inh -2.
Screening CC(=O)c1sc(NC(=O)CCOc2ccccc2)nc1C returned PrPC TRFRET 35*, Mtb hypoxia rep -4, PrP 5UTR inh -19, SARS 3CLpro inh -1, BJeLR viability 10, RecA splice inh 0, PrPC TRFRET cf 41* and LD9 tox -6.
CCOc1ccc(Nc2nc(NCC3CCCO3)c3ccccc3n2)cc1 (stereo not given) was read as PrPC TRFRET 34*, Mtb hypoxia rep -22, PrP 5UTR inh -6, SARS 3CLpro inh 2, BJeLR viability 11, RecA splice inh 12, PrPC TRFRET cf 30* and LD9 tox 32*.
`Cc1ccc(C2=CC(=O)CC(c3ccc4c(c3)OCO4)C2)cc1` (stereo not given) gave Mtb hypoxia rep 6.
For C=C1C(=O)[C@]23C[C@H]1CCC2[C@@]1(C)C(C[C@@H]3O)[C@](C)(C(=O)OC)CC[C@@H]1O (stereo not given in full) the results were PrPC TRFRET 5.
For COC(=O)C1=C(C(=O)OC)C2N(Cc3ccccc3)c3ccccc3[C@@]23CC(C(=O)OC)N(C(C)=O)C3=N1 (stereo not given in full) the results were Mtb hypoxia rep 14.
For O=C(Nc1ccc2c(c1)OCO2)c1cc(C2CCCCN2S(=O)(=O)c2cccs2)on1 (stereo not given) the results were PrPC TRFRET 57*, PrPC TRFRET cf 48* and LD9 tox 2.
`O=S(=O)(NC1c2cccc3cccc(c23)C1N1CCN(CCO)CC1)c1ccccc1` (stereo not given) gave PrPC TRFRET 34*, Mtb hypoxia rep 13, PrP 5UTR inh -4, SARS 3CLpro inh -3, BJeLR viability 12, RecA splice inh 1, PrPC TRFRET cf 16 and LD9 tox 4.
`CCOC(=O)CNC(=O)CSc1nc2c(C)cccc2cc1CC` gave PrPC TRFRET 71*, Mtb hypoxia rep -6, PrP 5UTR inh -21, SARS 3CLpro inh 3, BJeLR viability 5, RecA splice inh -1, PrPC TRFRET cf 107* and LD9 tox -2.
N#C/C(=C(/O)c1cccc(F)c1)c1nc2ccccc2s1 was read as PrPC TRFRET 2, Mtb hypoxia rep -1, PrP 5UTR inh -32, SARS 3CLpro inh 5, BJeLR viability 5 and RecA splice inh 0.
CC(=O)Nc1ccc(-c2nn[nH]n2)cc1 was read as PrPC TRFRET 2, Mtb hypoxia rep 7, PrP 5UTR inh -2, SARS 3CLpro inh -4, BJeLR viability -2 and RecA splice inh -1.
`O=C1C(=Cc2ccncc2)CCCc2ccccc21` gave PrPC TRFRET 3.
Cn1c(=O)cc(OCCCC(=O)Nc2cc(-c3ccncc3)ccn2)c2ccccc21 was read as PrPC TRFRET 27*, PrPC TRFRET cf 35* and LD9 tox 13*.
Screening CC1CCCN(C(=O)CSc2cnc3ccccc3n2)C1 (stereo not given) returned PrPC TRFRET 39*, Mtb hypoxia rep 18, PrP 5UTR inh -80, SARS 3CLpro inh 5, BJeLR viability -11, RecA splice inh 0, PrPC TRFRET cf 71* and LD9 tox 0.
Screening COc1ccc2c(c1)OCC1C2N2C(=O)CN(CC3CCCO3)C(=O)[C@@]2(C)C1c1ccccc1 (stereo not given in full) returned Mtb hypoxia rep -5.
